In ChEMBL document CHEMBL1961873, “Compounds: GSK PKIS; Assays: Nanosyn kinase panel” (2012) one finds inhibition data, which are given here for 5 compounds.

In test [1] the target is Rho-associated protein kinase 1 (Homo sapiens) (UniProt Q13464). As to conditions: at 1 µM.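 Further: reported values are mean percent inhibition of ROCK1.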
Test [2] has as its target Rho-associated protein kinase 2 (Homo sapiens) (UniProt O75116). As to conditions: at 0.1 µM.
Test [3] has the same target. As to conditions: at 1 µM.
In test [4] the target is Ribosomal protein S6 kinase alpha-1 (Homo sapiens) (UniProt Q15418). As to conditions: at 0.1 µM.
Ribosomal protein S6 kinase alpha-1 (Homo sapiens), sequence (Q15418 whole entry): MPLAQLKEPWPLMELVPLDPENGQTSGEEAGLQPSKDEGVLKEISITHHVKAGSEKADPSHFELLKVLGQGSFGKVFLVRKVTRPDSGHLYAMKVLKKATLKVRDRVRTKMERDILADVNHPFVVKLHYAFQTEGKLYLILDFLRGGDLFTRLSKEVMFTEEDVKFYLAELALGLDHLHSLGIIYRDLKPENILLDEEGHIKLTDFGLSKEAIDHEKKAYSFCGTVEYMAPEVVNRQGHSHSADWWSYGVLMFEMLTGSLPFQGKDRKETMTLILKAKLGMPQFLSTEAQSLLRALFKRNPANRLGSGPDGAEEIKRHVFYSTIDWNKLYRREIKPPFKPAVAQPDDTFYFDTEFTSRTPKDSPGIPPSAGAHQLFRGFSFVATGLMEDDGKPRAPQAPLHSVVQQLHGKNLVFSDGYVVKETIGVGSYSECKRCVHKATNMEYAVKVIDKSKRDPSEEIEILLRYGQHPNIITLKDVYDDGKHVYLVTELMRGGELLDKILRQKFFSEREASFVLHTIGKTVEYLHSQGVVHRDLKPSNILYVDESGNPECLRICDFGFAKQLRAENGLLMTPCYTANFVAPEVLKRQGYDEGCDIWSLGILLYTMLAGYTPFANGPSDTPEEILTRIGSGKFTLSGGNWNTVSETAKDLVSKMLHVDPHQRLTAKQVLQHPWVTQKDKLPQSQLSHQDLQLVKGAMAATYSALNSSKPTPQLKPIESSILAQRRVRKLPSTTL
Test [5] shares this target. The settings on record: at 1 µM.
The target of test [6] is Ribosomal protein S6 kinase alpha-3 (Homo sapiens) (UniProt P51812). The settings on record: at 0.1 µM.
Ribosomal protein S6 kinase alpha-3 (Homo sapiens), sequence (P51812 whole entry): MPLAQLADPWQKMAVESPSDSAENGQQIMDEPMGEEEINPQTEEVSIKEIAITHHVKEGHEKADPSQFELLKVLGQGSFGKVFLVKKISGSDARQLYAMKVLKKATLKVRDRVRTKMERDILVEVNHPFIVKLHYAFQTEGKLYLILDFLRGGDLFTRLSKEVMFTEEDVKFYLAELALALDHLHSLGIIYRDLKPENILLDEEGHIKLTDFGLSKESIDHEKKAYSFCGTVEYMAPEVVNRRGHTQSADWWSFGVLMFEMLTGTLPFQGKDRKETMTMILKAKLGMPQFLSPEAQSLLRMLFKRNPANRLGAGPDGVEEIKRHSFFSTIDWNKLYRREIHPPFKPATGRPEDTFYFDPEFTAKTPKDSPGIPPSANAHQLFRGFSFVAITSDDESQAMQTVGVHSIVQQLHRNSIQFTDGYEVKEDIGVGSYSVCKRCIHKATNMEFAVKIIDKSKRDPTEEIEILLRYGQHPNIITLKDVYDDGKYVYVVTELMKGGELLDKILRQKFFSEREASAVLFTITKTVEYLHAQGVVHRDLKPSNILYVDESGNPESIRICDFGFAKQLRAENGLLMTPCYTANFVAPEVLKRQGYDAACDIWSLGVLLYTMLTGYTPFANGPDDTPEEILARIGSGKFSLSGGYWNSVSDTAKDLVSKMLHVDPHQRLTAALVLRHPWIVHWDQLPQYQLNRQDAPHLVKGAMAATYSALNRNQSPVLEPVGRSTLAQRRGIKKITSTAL
The target is the same in test [7]. The settings on record: at 1 µM.
Test [8] deals with Ribosomal protein S6 kinase alpha-2 (Homo sapiens) (UniProt Q15349). The settings on record: at 0.1 µM.
Ribosomal protein S6 kinase alpha-2 (Homo sapiens), sequence (Q15349 whole entry): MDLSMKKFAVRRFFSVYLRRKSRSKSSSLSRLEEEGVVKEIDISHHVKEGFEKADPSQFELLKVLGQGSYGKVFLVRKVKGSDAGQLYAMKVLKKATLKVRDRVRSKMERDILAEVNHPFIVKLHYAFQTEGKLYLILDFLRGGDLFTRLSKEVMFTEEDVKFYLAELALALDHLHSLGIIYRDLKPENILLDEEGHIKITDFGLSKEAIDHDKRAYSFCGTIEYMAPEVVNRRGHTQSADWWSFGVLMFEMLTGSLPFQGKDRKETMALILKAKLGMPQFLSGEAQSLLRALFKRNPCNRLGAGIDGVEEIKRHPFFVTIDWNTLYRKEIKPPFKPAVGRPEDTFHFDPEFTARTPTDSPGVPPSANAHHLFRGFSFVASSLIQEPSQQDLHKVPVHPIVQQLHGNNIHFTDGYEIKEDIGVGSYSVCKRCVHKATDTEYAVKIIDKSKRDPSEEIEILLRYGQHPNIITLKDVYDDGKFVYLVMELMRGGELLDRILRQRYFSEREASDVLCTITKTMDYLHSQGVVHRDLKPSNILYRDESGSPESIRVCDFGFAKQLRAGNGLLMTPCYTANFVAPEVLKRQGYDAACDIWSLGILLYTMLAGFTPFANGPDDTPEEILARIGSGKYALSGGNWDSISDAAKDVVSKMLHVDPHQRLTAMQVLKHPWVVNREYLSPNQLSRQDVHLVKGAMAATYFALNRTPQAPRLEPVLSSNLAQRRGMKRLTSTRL
The target is the same in test [9]. As to conditions: at 1 µM.
For test [10], the target named is Ribosomal protein S6 kinase alpha-6 (Homo sapiens) (UniProt Q9UK32). The settings on record: at 0.1 µM.
Ribosomal protein S6 kinase alpha-6 (Homo sapiens), sequence (Q9UK32 whole entry): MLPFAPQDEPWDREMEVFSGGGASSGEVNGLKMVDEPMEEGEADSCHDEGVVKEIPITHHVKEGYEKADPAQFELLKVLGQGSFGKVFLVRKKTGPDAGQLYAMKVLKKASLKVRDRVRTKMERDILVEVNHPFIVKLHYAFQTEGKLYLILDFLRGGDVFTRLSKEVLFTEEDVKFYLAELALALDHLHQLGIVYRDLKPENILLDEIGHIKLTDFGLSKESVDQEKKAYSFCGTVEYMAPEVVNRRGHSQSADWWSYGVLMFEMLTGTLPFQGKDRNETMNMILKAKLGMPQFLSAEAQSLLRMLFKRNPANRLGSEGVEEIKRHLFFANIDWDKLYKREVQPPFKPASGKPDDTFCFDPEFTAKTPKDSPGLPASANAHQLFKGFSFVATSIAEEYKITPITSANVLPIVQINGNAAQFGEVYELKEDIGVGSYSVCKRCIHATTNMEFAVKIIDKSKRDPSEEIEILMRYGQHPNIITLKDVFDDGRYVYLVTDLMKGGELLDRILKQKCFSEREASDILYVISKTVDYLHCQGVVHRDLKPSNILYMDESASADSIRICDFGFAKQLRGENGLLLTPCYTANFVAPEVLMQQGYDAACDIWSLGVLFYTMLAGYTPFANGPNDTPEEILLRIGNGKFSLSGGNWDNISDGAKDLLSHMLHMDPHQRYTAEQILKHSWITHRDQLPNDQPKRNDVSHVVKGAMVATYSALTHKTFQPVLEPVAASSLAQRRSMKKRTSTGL
Test [11] has the same target. The settings on record: at 1 µM.
Test [12] concerns the target T1, Serine/threonine-protein kinase Sgk1 (Homo sapiens) (UniProt O00141).
T1 sequence (whole entry): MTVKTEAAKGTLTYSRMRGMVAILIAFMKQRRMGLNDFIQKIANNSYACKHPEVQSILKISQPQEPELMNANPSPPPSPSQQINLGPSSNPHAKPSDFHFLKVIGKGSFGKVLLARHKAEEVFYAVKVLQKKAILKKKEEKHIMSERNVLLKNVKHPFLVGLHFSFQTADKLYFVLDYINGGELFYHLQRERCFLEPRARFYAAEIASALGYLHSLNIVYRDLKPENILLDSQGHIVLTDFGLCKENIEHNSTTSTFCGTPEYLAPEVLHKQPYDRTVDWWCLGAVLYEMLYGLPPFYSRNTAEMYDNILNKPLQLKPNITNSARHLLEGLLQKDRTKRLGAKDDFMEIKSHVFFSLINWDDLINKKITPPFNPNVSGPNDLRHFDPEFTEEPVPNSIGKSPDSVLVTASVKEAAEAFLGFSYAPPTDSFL
As to conditions: at 0.1 µM.

The target in test [13] is T1, Serine/threonine-protein kinase Sgk1 (Homo sapiens). As to conditions: at 1 µM.
Test [14] concerns the target T2, Serine/threonine-protein kinase Sgk2 (Homo sapiens) (UniProt Q9HBY8).
T2 sequence (whole entry): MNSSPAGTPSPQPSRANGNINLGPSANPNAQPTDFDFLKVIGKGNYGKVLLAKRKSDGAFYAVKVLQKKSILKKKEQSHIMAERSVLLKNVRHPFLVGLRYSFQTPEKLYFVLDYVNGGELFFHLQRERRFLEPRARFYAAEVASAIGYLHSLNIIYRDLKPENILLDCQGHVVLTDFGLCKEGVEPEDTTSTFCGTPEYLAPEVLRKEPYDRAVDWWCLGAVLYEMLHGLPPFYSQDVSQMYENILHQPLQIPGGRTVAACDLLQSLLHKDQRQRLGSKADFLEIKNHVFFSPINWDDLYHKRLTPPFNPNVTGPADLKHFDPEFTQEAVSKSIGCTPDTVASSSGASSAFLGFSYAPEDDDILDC
The settings on record: at 0.1 µM.

Test [15] concerns the target T2, Serine/threonine-protein kinase Sgk2 (Homo sapiens). As to conditions: at 1 µM.
Test [16] has as its target T3, Serine/threonine-protein kinase Sgk3 (Homo sapiens) (UniProt Q96BR1).
T3 sequence (whole entry): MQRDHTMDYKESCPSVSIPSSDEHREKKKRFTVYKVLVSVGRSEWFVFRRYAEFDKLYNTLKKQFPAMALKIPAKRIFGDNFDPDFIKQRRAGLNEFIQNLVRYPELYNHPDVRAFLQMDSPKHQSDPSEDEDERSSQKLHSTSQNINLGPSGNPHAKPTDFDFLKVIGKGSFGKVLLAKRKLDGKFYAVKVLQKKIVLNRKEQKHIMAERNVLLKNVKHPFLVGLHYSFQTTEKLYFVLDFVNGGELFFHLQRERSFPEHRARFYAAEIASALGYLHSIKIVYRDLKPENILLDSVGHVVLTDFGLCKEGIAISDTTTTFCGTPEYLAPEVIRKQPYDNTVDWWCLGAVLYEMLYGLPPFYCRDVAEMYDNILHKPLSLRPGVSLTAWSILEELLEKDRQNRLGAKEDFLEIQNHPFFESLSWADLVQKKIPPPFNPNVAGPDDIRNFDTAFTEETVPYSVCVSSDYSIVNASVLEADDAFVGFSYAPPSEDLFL
The settings on record: at 0.1 µM.

The target in test [17] is T3, Serine/threonine-protein kinase Sgk3 (Homo sapiens). As to conditions: at 1 µM.
Test [18] has as its target 5'-AMP-activated protein kinase catalytic subunit alpha-1 (Homo sapiens) (UniProt Q13131). As to conditions: at 0.1 µM.
Test [19] has the same target. The settings on record: at 1 µM.
Test [20] addresses 5'-AMP-activated protein kinase catalytic subunit alpha-2 (Homo sapiens) (UniProt P54646). As to conditions: at 0.1 µM.

5'-AMP-activated protein kinase catalytic subunit alpha-1 (Homo sapiens), sequence (Q13131 whole entry, looked up): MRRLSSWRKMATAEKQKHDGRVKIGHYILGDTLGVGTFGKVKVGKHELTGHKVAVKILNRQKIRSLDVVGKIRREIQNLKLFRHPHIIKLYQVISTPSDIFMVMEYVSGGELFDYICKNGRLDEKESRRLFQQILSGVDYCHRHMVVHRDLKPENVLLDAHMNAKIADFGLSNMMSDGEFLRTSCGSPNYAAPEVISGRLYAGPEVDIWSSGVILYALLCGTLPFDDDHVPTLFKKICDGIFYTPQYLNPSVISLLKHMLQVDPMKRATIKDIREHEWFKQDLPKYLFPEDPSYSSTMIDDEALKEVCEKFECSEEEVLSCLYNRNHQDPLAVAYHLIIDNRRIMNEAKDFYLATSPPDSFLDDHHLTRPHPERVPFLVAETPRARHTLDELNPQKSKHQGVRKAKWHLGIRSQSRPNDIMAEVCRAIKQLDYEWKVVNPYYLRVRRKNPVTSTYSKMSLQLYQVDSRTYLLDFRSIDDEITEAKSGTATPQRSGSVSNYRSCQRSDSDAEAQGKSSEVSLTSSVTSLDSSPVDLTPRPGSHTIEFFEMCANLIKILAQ
5'-AMP-activated protein kinase catalytic subunit alpha-2 (Homo sapiens), sequence (P54646 whole entry, looked up): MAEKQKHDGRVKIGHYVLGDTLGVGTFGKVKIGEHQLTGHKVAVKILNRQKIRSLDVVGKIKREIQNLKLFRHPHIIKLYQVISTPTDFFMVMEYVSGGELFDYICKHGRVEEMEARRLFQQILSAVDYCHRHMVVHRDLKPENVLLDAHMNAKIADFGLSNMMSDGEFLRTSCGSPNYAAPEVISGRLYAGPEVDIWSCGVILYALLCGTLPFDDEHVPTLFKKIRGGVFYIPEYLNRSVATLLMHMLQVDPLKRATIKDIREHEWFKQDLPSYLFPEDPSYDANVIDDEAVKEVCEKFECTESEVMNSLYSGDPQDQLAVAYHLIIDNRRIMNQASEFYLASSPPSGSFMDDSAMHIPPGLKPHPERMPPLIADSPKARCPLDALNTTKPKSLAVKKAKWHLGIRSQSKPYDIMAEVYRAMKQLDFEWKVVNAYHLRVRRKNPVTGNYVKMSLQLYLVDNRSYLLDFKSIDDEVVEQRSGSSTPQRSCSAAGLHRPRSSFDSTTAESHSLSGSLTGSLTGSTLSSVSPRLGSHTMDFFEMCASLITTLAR

`Nc1nccc(-c2c(-c3ccc(F)cc3)ncn2C2CCC(O)CC2)n1` (stereo not given): the inhibition in test [1] is 0.73%; in [2], -1.47%; in test [3], -1.96%; in test [4] it was -0.24%; in [5], 2.78%; in [6], -0.92%. Besides, the inhibition in [7] is -0.98%; in test [8], -0.62%; in test [9] it was 0.59%; in [10] it was -0.21%; in [11] it was 3.39%; in test [12], -2.26%. The inhibition in test [13] was -1.85%; in test [14], -3.55%; in test [15], 7.09%; in [16], 0.34%; in test [17] it was 1.61%; in test [18], 3.45%. In addition, the values for the inhibition in test [19] and in [20] were 0.93% and 0.71%, respectively.

Consider `Fc1ccc(-c2ncn(CCCN3CCOCC3)c2-c2ccncc2)cc1`, for which the inhibition in test [1] is -0.82%; in test [2], 0.06%; in test [3], -4.4%; in [4] it was -1.49%; in [5], -3.25%; in [6] it was 0.33%. Besides, the inhibition was -0.73% in test [7]; 0.61% in [8]; -0.22% in [9]; 0.43% in [10]; -0.21% in [11]; -0.45% in test [12]. The inhibition is 0.64% in [13]; 1.89% in test [14]; -4.02% in [15]; -1.19% in test [16]; -1.33% in [17]; 0.37% in test [18]. The values for the inhibition in [19] and in test [20] were -1.12% and 0.28%, respectively.

Regarding `COc1ccc(-c2ccc3c(NC(=O)C4CC4)n[nH]c3n2)cc1`, the inhibition in test [1] was -0.75%; in [2] it was 1.6%; in test [3], 3.71%; in [4], 0.22%; in test [5], 2.59%; in [6] it was 1.62%. Moreover, the inhibition worked out at 3% in [7]; 1.1% in [8]; 1.69% in test [9]; 0.83% in test [10]; 0.85% in test [11]; 1.6% in [12]. The inhibition came to 6% in test [13]; 1.24% in [14]; 3.76% in test [15]; 2.58% in test [16]; 3.92% in test [17]; 1.15% in test [18]. For the same compound, the inhibition in test [19] turned out to be 2.02%; in [20] it was 0.53%.

Turning to `NC(=O)Cc1ccccc1Oc1nccc(-c2c(-c3ccc(F)cc3)ncn2C2CCNCC2)n1`, the inhibition was 1.73% in test [1]; -0.06% in [2]; 0.19% in [3]; 1.2% in test [4]; 0.63% in test [5]; 0.99% in [6]. Further, the inhibition in test [7] is 1.35%; in test [8] it was 1.2%; in test [9] it was 3.57%; in test [10] it was 1.6%; in test [11] it was 2.01%; in test [12] it was -0.43%. Further, the inhibition was 0.48% in test [13]; 1.13% in [14]; 0.76% in [15]; 0.96% in test [16]; 0.86% in test [17]; 2.61% in test [18]. The inhibition was found to be 1.44% in test [19] and 1.24% in test [20].

On to `CCS(=O)(=O)c1ccc(OC)c(Nc2ncc(-c3ccccc3Cl)o2)c1`, for which the inhibition is -0.3% in test [1]; 1.15% in test [2]; 2.53% in test [3]; 1.95% in test [4]; 5.76% in test [5]; 0.57% in [6]. The inhibition in test [7] is 4.01%; in test [8], 0.2%; in [9] it was 4.26%; in test [10] it was 2.01%; in test [11], 3.92%; in test [12] it was -0.42%. Also, the inhibition in test [13] is 2.5%; in test [14], -1.58%; in [15], -2.15%; in test [16] it was -0.26%; in [17] it was -1.36%; in [18] it was 1.54%. In addition, the inhibition was 0.82% in test [19] and -1.8% in test [20].
